We go through 9 compounds from PubChem BioAssay (NCI).

The panel holds about 83,000 compounds, 20% with a hit somewhere; the sample as a whole holds those more often.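 Cells were grown in 96-well plates and exposed to the test compound at a single concentration for 48 hours; results are reported as percent growth, with values below 10 considered active.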 Values without a mark were called inactive. Active and inactive are the calls of the source.

Some test systems named below: SR leukemia; RPMI-8226 leukemia; OVCAR-8 ovarian; OVCAR-5 ovarian; OVCAR-4 ovarian; SK-OV-3 ovarian; IGROV1 ovarian; OVCAR-3 ovarian; NCI/ADR-RES ovarian; T-47D breast; BT-549 breast; MDA-MB-435 melanoma; SW-620 colon; MCF7 breast; HCT-116 colon; HCC-2998 colon; KM12 colon.
Assay in all cases: NCI-60 one-dose screen, 48 h (100 = growth as untreated, 0 = no growth, -100 = all killed)
Holding throughout (conditions): 10 µM unless noted

On to `O=C(CCC(=O)N(CCO)CCO)N(CCO)CCO`, for which the growth was 89.8% with SR leukemia; 101% in the assay with RPMI-8226 leukemia; 103% in the assay with OVCAR-8 ovarian; 105% in the assay with OVCAR-5 ovarian; 105% in the assay on OVCAR-4 ovarian; 99% in the assay with SK-OV-3 ovarian. The growth in the assay on IGROV1 ovarian was 98.1%; in the assay with OVCAR-3 ovarian it was 97.5%; in the assay on NCI/ADR-RES ovarian, 108%; in the assay with T-47D breast it was 98.5%; with BT-549 breast, 93.5%; in the assay with MDA-MB-435 melanoma, 109%. For the same compound, the growth is 106% with SW-620 colon; 94.6% with MCF7 breast; 95.7% in the assay on HCT-116 colon; 110% in the assay on HCC-2998 colon; 99.8% in the assay on KM12 colon.

In the case of `N#CC1=C(N2CCOCC2)NC2c3ccccc3Sc3ccccc3N2C1=N` (stereo not drawn), the growth in the assay on SR leukemia is 119%; in the assay with RPMI-8226 leukemia it was 106%; in the assay with OVCAR-8 ovarian, 98.7%; in the assay with OVCAR-5 ovarian, 109%; in the assay on OVCAR-4 ovarian, 109%; in the assay on SK-OV-3 ovarian it was 81.7%. The growth in the assay with IGROV1 ovarian is 79.1%; in the assay on OVCAR-3 ovarian, 103%; in the assay on NCI/ADR-RES ovarian it was 89.9%; in the assay with T-47D breast, 85.8%; with BT-549 breast it was 97.2%; in the assay on MDA-MB-435 melanoma it was 107%. In addition, the growth with MCF7 breast was 98.4%; in the assay on HCT-116 colon, 97.2%; with HCC-2998 colon it was 104%; with KM12 colon it was 110%.

`Cc1cc(CSc2ccc(Cl)cc2)ccc1N`: the growth was 93.5% in the assay with SR leukemia; 15.5% in the assay with RPMI-8226 leukemia; 99.8% with OVCAR-8 ovarian; 99.6% with OVCAR-5 ovarian; 96.9% in the assay on OVCAR-4 ovarian; 106% in the assay on SK-OV-3 ovarian. The growth in the assay with IGROV1 ovarian is 86%; with OVCAR-3 ovarian it was 97.6%; with NCI/ADR-RES ovarian, 95%; with T-47D breast, 84.1%; in the assay on BT-549 breast it was 55.6%; in the assay with MDA-MB-435 melanoma, 104%. Further, the growth in the assay on MCF7 breast is 112%; in the assay with HCT-116 colon, 101%; in the assay on HCC-2998 colon it was 97.7%; with KM12 colon, 70.7%.

In the case of `C/C(=C\c1ccc2ccccc2c1)[N+](=O)[O-]`, the growth is 4.41% (active) in the assay with SR leukemia; -33.9% (active) with RPMI-8226 leukemia; 11.7% with OVCAR-8 ovarian; 82.6% in the assay on OVCAR-5 ovarian; 87.6% in the assay with OVCAR-4 ovarian; 99.4% in the assay with SK-OV-3 ovarian. In addition, the growth in the assay with IGROV1 ovarian is -20% (active); with OVCAR-3 ovarian, -76.6% (active); in the assay with NCI/ADR-RES ovarian, 88.4%; with T-47D breast it was -52.8% (active); in the assay with BT-549 breast, 64.4%; in the assay with MDA-MB-435 melanoma, 51.8%. Besides, the growth is -33.8% (active) in the assay with SW-620 colon; -50.9% (active) in the assay with MCF7 breast; -40.7% (active) in the assay on HCT-116 colon; 78.5% with HCC-2998 colon; 56% in the assay on KM12 colon.

For the compound `Nc1nc2c(c3cnccc13)C(c1cccc(Br)c1)Cc1cnccc1-2` (stereo not drawn), the growth in the assay on SR leukemia is 17.8%; in the assay on RPMI-8226 leukemia, -2.76% (active); with OVCAR-8 ovarian, 28.8%; in the assay on OVCAR-5 ovarian it was 43.9%; with OVCAR-4 ovarian it was 37.5%; with SK-OV-3 ovarian, 30.8%. Further, the growth in the assay with IGROV1 ovarian is 27.9%; in the assay on OVCAR-3 ovarian, 1.08% (active); in the assay with NCI/ADR-RES ovarian, -4.12% (active); in the assay with T-47D breast, 43.9%; with BT-549 breast, -15.6% (active); with MDA-MB-435 melanoma it was -37.2% (active). Further, the growth in the assay with SW-620 colon was 25.9%; in the assay with HCT-116 colon, 3.93% (active); in the assay on HCC-2998 colon it was 34.8%; in the assay on KM12 colon, 13.2%.

For the compound `CCCCCCCCCCCCOC(=N)N(C)C`, the growth was 82.4% in the assay with SR leukemia; 99.7% in the assay on RPMI-8226 leukemia; 98.9% in the assay with OVCAR-8 ovarian; 99.4% with OVCAR-5 ovarian; 117% in the assay on OVCAR-4 ovarian; 97.3% in the assay with SK-OV-3 ovarian. Also, the growth in the assay with IGROV1 ovarian is 106%; in the assay with OVCAR-3 ovarian, 92.6%; in the assay on NCI/ADR-RES ovarian it was 102%; in the assay on T-47D breast, 89.9%; in the assay on BT-549 breast it was 96.7%; in the assay on MDA-MB-435 melanoma, 97.4%. Moreover, the growth with SW-620 colon is 98.8%; with MCF7 breast it was 94.1%; with HCT-116 colon, 87.6%; in the assay on HCC-2998 colon, 101%; in the assay with KM12 colon it was 101%.

As for `COc1ccccc1CNCCCN1C(=O)c2ccc3c4c(ccc(c24)C1=O)C(=O)N(CCCNCc1ccccc1OC)C3=O`, the growth in the assay with SR leukemia was -45.7% (active); in the assay with RPMI-8226 leukemia, -31.8% (active); with OVCAR-8 ovarian, -47.1% (active); in the assay with OVCAR-5 ovarian, -27.4% (active); in the assay on OVCAR-4 ovarian, -96.5% (active); in the assay with SK-OV-3 ovarian, 0% (active). The growth in the assay with IGROV1 ovarian is -58.2% (active); with OVCAR-3 ovarian, -59.9% (active); with NCI/ADR-RES ovarian, -2.55% (active); in the assay with T-47D breast, -22.9% (active); in the assay on BT-549 breast it was -71.6% (active); in the assay with MDA-MB-435 melanoma it was -79.3% (active). Besides, the growth in the assay with MCF7 breast is -63.9% (active); in the assay on HCT-116 colon, -60.5% (active); in the assay with HCC-2998 colon, -94.7% (active); in the assay with KM12 colon, -79% (active).

Turning to `CC(C)CSc1nc(-c2ccc(F)cc2)c(C#N)c(N2CCCCC2)n1`, the growth with SR leukemia is 84.3%; with RPMI-8226 leukemia, 102%; in the assay on OVCAR-8 ovarian, 94%; in the assay with OVCAR-5 ovarian, 90.5%; in the assay with OVCAR-4 ovarian, 97.1%; in the assay on SK-OV-3 ovarian, 99.6%. For the same compound, the growth in the assay with IGROV1 ovarian was 104%; in the assay on OVCAR-3 ovarian, 93%; in the assay on NCI/ADR-RES ovarian, 88.7%; in the assay with T-47D breast it was 91.2%; with BT-549 breast, 88.9%; in the assay with MDA-MB-435 melanoma it was 98.6%. In addition, the growth in the assay on SW-620 colon was 97.8%; with MCF7 breast it was 83%; with HCT-116 colon it was 89.5%; in the assay on HCC-2998 colon it was 104%; in the assay with KM12 colon, 86.1%.

As for `COC(=O)[C@H](Cc1cn(C)cn1)NC(=O)[C@@H](NC(=O)Nc1cc(C(F)(F)F)cc(C(F)(F)F)c1)C(C)(C)C`, the growth in the assay on SR leukemia was -41.3% [100 µM] (active); in the assay with RPMI-8226 leukemia, -53.8% [100 µM] (active); in the assay on OVCAR-8 ovarian it was -55.2% [100 µM] (active); with OVCAR-5 ovarian, 39.7% [100 µM]; with OVCAR-4 ovarian, -71.5% [100 µM] (active); in the assay with SK-OV-3 ovarian, -25.6% [100 µM] (active). The growth in the assay with IGROV1 ovarian was -63% [100 µM] (active); with OVCAR-3 ovarian it was -99.3% [100 µM] (active); with NCI/ADR-RES ovarian, 78.1% [100 µM]; in the assay with T-47D breast, -63.9% [100 µM] (active); with BT-549 breast, -90.4% [100 µM] (active); in the assay on MDA-MB-435 melanoma, -89.3% [100 µM] (active). Besides, the growth in the assay with SW-620 colon was -46.4% [100 µM] (active); in the assay with MCF7 breast, -59.2% [100 µM] (active); with HCT-116 colon, -91.5% [100 µM] (active); in the assay with KM12 colon it was -88.7% [100 µM] (active).
